Compound activity deposited in PubChem BioAssay by several laboratories.
APP transl inh: APP translation inhibition; SH-SY5Y APP 5'UTR-luciferase reporter, luminescence; inhibition, % at 2 µM; actives 0.82% (n = 190,000); AID 1285;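 active = inhibition above a set limit, derived from the sample mean plus 3 SD, cut at about 45% in these data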
Ba/F3 V617F tox: lowers viability of Ba/F3 cells expressing EpoR and JAK2V617F. inhibition, % at 5.6 µM. ATP luminescence. AID 1446. actives 1.1% (n = 220,000);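 active = inhibition above the campaign mean plus 3 SD over all tested compounds, cut at about 24% in these data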;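 note: cytokine-independent growth of Ba/F3 cells driven by EpoR plus mutant JAK2; 0% = DMSO-treated cells and 100% = JAK inhibitor I control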
IEC-6 tox: counter-screen for KLF5 inhibitors: cytotoxicity in IEC-6 cells | actives 0.78% (n = 290,000) | inhibition, % at 5 µM | AID 1825 | IEC-6 cytotoxicity, luminescence viability; in the data active = inhibition above about 22%;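 note: 0% = plate median of test compound wells and 100% = cytotoxic reference compound wells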
KLF5 inhibitor: kruppel-like factor 5 inhibition; DLD-1 KLF5 promoter-luciferase reporter, luminescence; actives 0.23% (n = 290,000); inhibition, % at 5 µM; AID 1700;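 active = inhibition above a per-plate limit of that plate's mean compound inhibition plus 3 SD, cut at about 60% in these data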;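 note: 0% = DMSO wells and 100% = LY294002 at 200 µM; higher means less KLF5 promoter-driven luciferase light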
BaF3 tox: counter-screen for JAK2V617F inhibitors: parental Ba/F3 viability inhibitors | actives 1.1% (n = 220,000) | AID 1486 | CellTiter-Glo ATP luminescence | inhibition, % at 5.6 µM;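 active = inhibition above a per-campaign cutoff, the mean inhibition of all tested compounds plus 3 SD, cut at about 27% in these data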;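 note: 0% = DMSO wells and 100% = JAK Inhibitor I control wells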
aSyn 5UTR inh: MLPCN primary screen, SNCA 5' untranslated region; alpha-synuclein 5'UTR reporter, inhibitor activity; inhibition, % (tested at 7.5 µM); actives 0.82% (n = 300,000); in the data active = inhibition above about 60%;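 note: H4 neuroglioblastoma cells stably carrying SNCA 5'UTR luciferase fusion; 0% = DMSO wells and 100% = positive control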
* hit, by the source's call; · = not tested or not shown. Shown are actives, neighbours in structure and some others; about 2.1% of the full set was active somewhere.

SMILES	APP transl inh	Ba/F3 V617F tox	IEC-6 tox	KLF5 inhibitor	BaF3 tox	aSyn 5UTR inh
CC1=CC(C)(C)N(C(=O)CNC2CCCC2)c2cc(C)ccc21	-15	-5	-8	-11	9	-107
O=C(Nc1ccc(NS(=O)(=O)c2ccccc2)cc1)c1ccc(Cl)cc1	·	·	2	-2	·	-21
CCOC(=O)C1(CCOc2ccccc2)CCN(CC(O)CO)CC1 (stereo unspecified)	·	·	-1	-11	·	10
CC1CCCCN1S(=O)(=O)c1ccc(C(=O)N(CCCN(C)C)c2nc3ccc(Br)cc3s2)cc1 (stereo unspecified)	·	·	8	-29	·	67*
Cc1ccc(Nc2nc(-c3cccnc3)nc3ccccc23)cc1	·	49*	19	0	30*	-95
COC(=O)c1sccc1NC(=O)c1c(F)c(F)c(F)c(F)c1F	·	·	·	·	·	17
COCCn1c(C)cc(C(=O)CSc2nnc(C)s2)c1C	-22	-3	2	4	3	100*
CC(C)(C)NC(=O)NC(=O)CSc1nnc(COc2ccccc2Cl)o1	-3	2	0	-14	2	3
COCCNC(=O)Cc1c(C)c2c(cc(C)c3c(C(C)(C)C)coc32)oc1=O	·	·	8	-16	·	-116
COC(=O)C(Cc1cccc(C)n1)(c1ccccc1)c1ccccc1	·	·	3	5	·	22
O=C(Nc1ccc(Cl)cc1)c1cccc(S(=O)(=O)Nc2ccccn2)c1	·	·	4	-10	·	-10
O=C(Cn1c2[n+](c3ccc(C(F)(F)F)cc31)CCCCC2)c1cccc([N+](=O)[O-])c1	4	1	6	-26	80*	-12
O=S(=O)([N-]c1nc2ccccc2nc1-n1cc[n+](Cc2ccccc2)c1)c1ccccc1	·	3	7	0	0	-30
c1ccc(-c2nnsc2-c2ncc[nH]2)cc1	-7	-2	10	15	-1	18
CCCCCCN1Cc2ccccc2C1	-75	3	3	-22	3	-117
COCCn1cnc2cc(C)c(C)cc21	4	4	1	15	44*	-9
O=C(CSc1nc(=O)n2ccccc2n1)Nc1ccc2c(c1)OCO2	·	·	·	·	·	-7
C/C(=N\Nc1nc2ccccc2[nH]1)c1ccccn1	·	·	9	45	·	87*
CS(=O)(=O)c1ccc(S(=O)CC(=O)OCc2ccccc2)c([N+](=O)[O-])c1 (stereo unspecified)	48*	43*	-6	-7	-5	-45
COc1cc(-n2c(C)nc3cc(C(=O)N4CCOCC4)ccc32)cc(OC)c1OC	3	-2	0	-25	91*	7
CC1=C(C(=O)OC(C)C)C(c2ccc(C)o2)C(C(=O)OC(C)C)=C(C)N1	·	-4	5	-33	-2	4
CC1CCCC(NCC(O)COC(c2ccc(F)cc2)c2ccc(F)cc2)C1C (stereo unspecified)	-17	13	5	-14	47*	33
CCN1C/C(=C\c2cccc([N+](=O)[O-])c2)C(=O)/C(=C/c2cccc([N+](=O)[O-])c2)C1	96*	-2	4	-11	4	·
O=C(COc1coc(CN2CCc3ccccc32)cc1=O)Nc1ccccc1	·	·	·	·	·	-1
COc1cccc(C2CC(=O)Nc3cc4c(cc32)CCC4)c1 (stereo unspecified)	57*	38*	46*	43	45*	84*
SMILES	APP transl inh	Ba/F3 V617F tox	IEC-6 tox	KLF5 inhibitor	BaF3 tox	aSyn 5UTR inh
O=C(Nc1cccnc1)c1ccco1	26	1	-4	-8	6	-13
CCn1c(C)[n+](Cc2ccccc2)c2ccc(Cl)cc21	16	28*	-2	-5	33*	-4
CCSc1nnc(NC(=O)c2ccccn2)s1	-56	-3	47*	-155	8	67*
CCOC(=O)c1cnc(-n2nc(C)cc2C)nc1NNc1cc(-c2ccccc2)nc(C)n1	56*	1	4	-17	6	93*
CC1CCC(C(C)C)C(OC(=O)COC(=O)c2cccn2C)C1 (stereo unspecified)	1	-1	-2	-14	3	0
COc1cccc(N/C(N)=N/c2nc(CSc3ccccn3)cc(=O)[nH]2)c1	89*	1	-9	1	10	-30
O=C(Nc1ccccc1)c1cn2ccccc2n1	·	4	6	-25	6	51
CC(=O)Nc1ccc(Nc2nc(-c3c(C)nc4ccccn34)cs2)cc1	·	·	·	·	·	87*
CC(=O)Nc1nc2ccccc2n1CCOc1ccccc1Cl	-29	0	16	-9	5	73*
CCN1C(=O)C(O)(C2COC(C)(C)CC2=O)c2ccccc21 (stereo unspecified)	-2	1	5	10	1	-4
O=C(OCCN1C(=O)c2cccc3c(N4CCOCC4)ccc(c23)C1=O)c1ccc(Cl)cc1Cl	94*	-3	-3	-11	0	99*
O=C(Nc1ccccc1N1CCOCC1)c1cnccn1	17	-3	1	15	3	16
C/C(N)=C(/C#N)C(=O)CSc1nnc(COc2ccccc2Cl)o1	6	0	2	-20	95*	-6
CCc1ccc(NC(=O)CCc2nnc3ccc(N4CCCC4)nn23)cc1	·	·	0	16	·	-11
COc1ccc(-c2nnc(SCC(=O)c3cc(C)n(Cc4cccs4)c3C)o2)cc1	-5	0	2	-13	2	-4
O=C(NC(C(=O)N/N=C/c1cc([N+](=O)[O-])ccc1O)c1n[nH]c(=O)c2ccccc12)c1ccccc1 (stereo unspecified)	·	·	-3	-17	·	-4
CC(=O)c1cc2c(cc1NC(=O)c1cc(C)nn1-c1ccccc1)OCO2	59*	0	-2	-2	6	2
Cn1nc(C(C)(C)C)cc1C(=O)NCc1ccc(N2CCCC2=O)cc1	-16	58*	11	10	93*	-13
CCCN(CCC)CCNC(=O)C1CCN(Cc2nc(-c3ccc(Cl)cc3)oc2C)CC1	16	7	57*	3	19	-30
COc1ccc(NC(=O)C23CC4CC(C2)CC(n2cnc(Br)n2)(C4)C3)cc1Cl	47*	0	-1	-4	1	-46
CC1=Nc2cc(C(=O)NCCCN3CCN(C)CC3)ccc2Sc2ccc(C)cc21	·	·	-3	-35	·	0
N#C/C(=C/c1ccco1)C(N)=S	·	-2	-19	-7	6	-7
CC(=O)c1c(C)oc2ccc(N(C(C)=O)S(=O)(=O)c3ccc(Cl)c([N+](=O)[O-])c3)cc12	-1	-6	-2	-20	0	112*
Cc1nc(-c2cc(-c3nc(-c4cc(C(F)(F)F)cc(C(F)(F)F)c4)no3)no2)cs1	·	-5	-1	-20	-1	9
CCC(=O)Nc1cc2nn(-c3ccc(C)cc3)nc2cc1C	-116	-2	-8	-34	-3	80*
CC(C)c1ccc(-c2nnn(CCC(=O)O)n2)cc1	82*	6	-1	33	4	118*
Cc1ccccc1-n1nc2c(c1NC(=O)C1CCCC1)CS(=O)(=O)C2	·	·	-4	-9	·	31
OC[C@H]1O[C@@H](n2cnc3c(NC4CCCC4)ncnc32)[C@H](O)[C@@H]1O	-10	-3	-2	-5	5	31
